About 950 (1.4%) of roughly 69,000 compounds showed an effect of 50% or more. This excerpt belongs to a sample that is enriched for strong results.
tested on: Mycobacterium tuberculosis; experiment: Cornell M. t heat shock assay; format: functional, organism-based; set-up: dose or concentration left out as unconfirmed; also: in the data most compounds retested in dose-response had high values

Structure (SMILES) | Percent Effect [%]
CS(=O)(=O)Cc1ccc(Cl)cc1NCc1cccc(F)c1F | 57.79
COCCN1C[C@H]2CC[C@@H]1CN(Cc1cc(=O)c3cc(C)ccc3[nH]1)C2 | 51.84
CCS(=O)(=O)N1CCOCC2(CCN(c3ccccn3)C2)C1.O=C(O)C(F)(F)F (stereo unspecified) | -24.76
CCCC(O)CN1CCC(=O)N(CC2CC2)Cc2cc3c(cc21)OCO3 (stereo unspecified) | 15.68
COc1ccc(OCCNCc2c(C)nn(C)c2N(C)C)cc1.Cl | 36.3
CS(=O)(=O)NC[C@@H]1OC[C@H]2CN(Cc3ccsc3)CC[C@H]21.O=C(O)C(F)(F)F | -25.96
CCCc1cc(=O)[nH]c(-c2cccc(CN3CCN4CCCC4C3)c2)n1 (stereo unspecified) | 0.7345
CC(C)NC(=O)CN1CCC(c2cccc(F)c2)C1 (stereo unspecified) | -24.09
Cc1ccccc1C1CCN(CCn2cc(-c3nccs3)nn2)C1 (stereo unspecified) | 59.14
NC1(c2nc(-c3ccccc3)cc(=O)[nH]2)CCCCC1 | 0.6123
COCCNC(=O)[C@@]12CCO[C@@H]1CCN(Cc1cc(C)on1)C2.O=C(O)C(F)(F)F | -5.953
Cc1[nH]/c(=N\C(=O)c2csc(NC3CCCC3)n2)sc1C | 101.9
O=c1oc2ccccc2n1CCCN1CCCC1c1ccc(O)cc1 (stereo unspecified) | -35.87
Cl.NC(=O)COc1ccc(CNCc2ccc(F)cc2)cc1 | -18.87
Cc1cc(C)n(CC2CCCN2CCCS(C)(=O)=O)n1 (stereo unspecified) | 7.273
O=C(O)C(F)(F)F.O=C(c1ccno1)N1CCO[C@@H]2CC(COCc3ccccn3)C[C@H]21 (stereo partly specified) | 1.135
CN(C)C(=O)[C@@H]1CC[C@@H]2[C@@H](CCN2Cc2nccs2)O1.O=C(O)C(F)(F)F | 11.33
COCCN(Cc1ccccn1)Cc1sccc1C | -13.89
Cc1nc(C)n(CC2CCCN2Cc2ncc(C(C)(C)C)o2)n1 (stereo unspecified) | 8.269
COc1ccc(CN(Cc2ccccn2)Cc2cncn2C)cc1.O=C(O)CC(O)(CC(=O)O)C(=O)O | 72.33
O=C(O)C(F)(F)F.O=C(O)c1c(-c2cccnc2)ncc2c1CCN(CC1CCOC1)C2 (stereo unspecified) | -9.377

Structure (SMILES) | Percent Effect [%]
COCC(=O)N1CCn2c(COc3cccnc3)cnc2C1C.O=C(O)C(F)(F)F (stereo unspecified) | 5.093
CC(C)C(=O)Nc1cc(C(C)(C)C)nn1-c1ccccn1 | 4.241
O=C(c1cc(-c2ccn(CC3CC3)n2)n2ccccc12)N1CCCO1 | 3.9
c1ccc2c(c1)CN(c1ncnc3c1CCNC3)CCO2 | 22.91
O=C1CCC(=O)N1CCn1nnc(-c2cccc(Cl)c2)n1 | -24.84
CC(C)CN1CCC(N2CCC(C(=O)N(C)C)CC2)CC1.O=C(O)C(F)(F)F.O=C(O)C(F)(F)F | 9.102
O=C(O)CCC(=O)Nc1nn(Cc2ccccc2Cl)cc1Cl | 2.15
CN(C)C(=O)C1CCN(C2CCN(CC3CCC3)CC2)CC1.O=C(O)C(F)(F)F.O=C(O)C(F)(F)F | 5.992
COc1cccc(Nc2nc(N3CCCC3)nc3c2CNCC3)c1.Cl | 69.1
CCCc1nc(NCCCO)c2c(n1)c(C)nn2CC | 24.94
Cc1ccc(CC(=O)N2CC[C@@H]3CN(CCN(C)C)CCO[C@@H]3C2)cc1.O=C(O)C(F)(F)F.O=C(O)C(F)(F)F | -3.479
O=C(Nc1ccc(N2CCCC2)nc1)N1CCc2ccccc2C1 | 58.68
Cc1cccnc1CN(C)C(C(=O)O)c1ccc(-n2cccn2)cc1 (stereo unspecified) | 85.61
O=C(O)C(F)(F)F.O=C(O)C(F)(F)F.O=C(O)C(F)(F)F.c1cncc(CN2CC[C@@H]3O[C@H](COCCN4CCCC4)CC[C@@H]32)c1 | -18.74
O=C(O)C(F)(F)F.O=C(O)C(F)(F)F.O=C1CO[C@@H]2CN(CC3CCOCC3)C[C@H]2N1Cc1ccncc1 | -5.107
O=C(NCCc1ccccn1)C1(n2cnnn2)CCCCC1 | -1.374
CN(Cc1nc(COc2ccccc2)no1)CC1Cc2ccccc2O1 (stereo unspecified) | 29.18
Cn1cc(C[C@H]2[C@H](O)CCN2CC2CC2)cn1.O=C(O)C(F)(F)F | 6.686
Cc1cccc(CN2C(=O)CCC23CCN(C(=O)c2ccco2)CC3)n1.O=C(O)C(F)(F)F | -22.73
O=C(NCc1cccnc1)N[C@H]1CC[C@@]2(CCC(=O)N2CC2CC2)CC1.O=C(O)C(F)(F)F | 35.19
COc1ccc(Cl)cc1CS(=O)(=O)Cc1nc(C2CC2)no1 | 45.18

Structure (SMILES) | Percent Effect [%]
Cn1ccnc1-c1ccc(NCC2COc3ccccc3O2)nn1 (stereo unspecified) | 32.53
O=C(C1CCCO1)N1CCc2ncnc(NC3CCC3)c2CC1.O=C(O)C(F)(F)F (stereo unspecified) | -8.605
Cc1nc(C2CCNC2)nc2c1CCC(=O)N2CC(C)C.Cl (stereo unspecified) | -0.8245
CC(C)Cc1ncc2c(n1)CN(c1nccc(N(C)C)n1)C2 | 7.671
CCOCC1CN(c2ccc(C)nn2)Cc2cnn(CC)c21.O=C(O)C(F)(F)F.O=C(O)C(F)(F)F (stereo unspecified) | 34.67
Cc1cccnc1N1CC2(CCN(Cc3cnn(C)c3)C2)C1.O=C(O)C(F)(F)F.O=C(O)C(F)(F)F | -17.77
CCCc1cc(=O)[nH]c(-n2nc(-c3cccs3)cc2N)n1 | 106.1
COCCN1CCC(c2nc3ccc(NC4CCC4)cn3n2)CC1.O=C(O)C(F)(F)F | 43.84
CCOCCOC(C)C(=O)Nc1nccn1Cc1ccccc1 (stereo unspecified) | 28.47
COc1ccccc1CNC(Cc1cccs1)c1nc(C)c(C)s1.Cl (stereo unspecified) | 6.532
CCc1cc(N2CCC(n3cc(C(=O)NC4CC4)nn3)CC2)ncn1 | 51.27
Cc1oncc1C(=O)N1CCc2ncnc(-c3cnn(C)c3)c2CC1.O=C(O)C(F)(F)F | -24.59
c1cc(-c2nc(CN3CCn4c(nnc4C4CC4)C3)cs2)cs1 | 159.7
Cc1ccc(C(=O)N2CCc3ccc(=O)n(CCN(C)C)c3CC2)o1.O=C(O)C(F)(F)F | -16.57
Fc1ccc(CNCCn2cccn2)cc1F | -1.295
Cc1cnn(CC2CCCN2CC(=O)Nc2cc(C(C)(C)C)no2)c1 (stereo unspecified) | 73.93
O=C(CC1CN(Cc2ccccc2)CCO1)NC1CCCC1 (stereo unspecified) | -14.55
CCN(CC)c1ccc(NS(=O)(=O)c2cncc(F)c2)cn1 | -17.45
Cc1nc(CN2C[C@@H]3CN(C(=O)c4cccn4C)C[C@@H]3C2=O)cs1.O=C(O)C(F)(F)F | -10.46

From ChEMBL document CHEMBL3988442, “University of Dundee, Small-Polar-MMV Screening Library” (2021)
